For experiment [1], the target named is human Vascular Endothelial Growth Factor Receptor 2 (VEGFR2), KDR (gene 3791) (UniProt P35968). Briefly: NVS_ENZ_hVEGFR2: NovaScreen (NVS) Enzymatic Assay for human Vascular Endothelial Growth Factor Receptor 2 (VEGFR2) (AID 2283230). An outline of the steps: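 Cell-free recombinant VEGFR2 kinase, fluorescent substrate with electrophoretic mobility-shift separation; read 1 h after dosing. Screened at 25 uM in duplicate, hits to concentration-response up to 50 uM; loss-of-signal versus DMSO.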

Experiment [2] can be described thus: NVS_GPCR_bNPY_NonSelective: NovaScreen (NVS) G Protein-Coupled Receptor Assay for bovine Neuropeptide Y (NPY) Receptor, Non-selective Binding (AID 2283245). An outline of the steps: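 Bovine hippocampal membranes incubated 1 hour with radioligand and test chemical. Bound ligand measured by filter-based scintillation counting. Single-concentration screen at 25 uM in duplicate, then concentration-response up to 50 uM.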

Experiment [3] deals with guinea pig Leukotriene D4 Receptor (LTD4), CYSLTR1 (gene 100135514) (UniProt Q2NNR5). The experiment can be described thus: NVS_GPCR_gLTD4: NovaScreen (NVS) G Protein-Coupled Receptor Assay for guinea pig Leukotriene D4 Receptor (LTD4) (AID 2283248). In short, it runs like this:
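Radioligand displacement on guinea pig lung membranes, 1 h incubation, filtration and scintillation counting; DMSO as negative control. Duplicate 25 uM primary screen, then singleton concentration-response up to 50 uM.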

Experiment [4] deals with human Serotonin, 5-Hydroxytryptamine Receptor 2A (5HT2A), HTR2A (gene 3356) (UniProt P28223). Briefly: NVS_GPCR_h5HT2A: NovaScreen (NVS) G Protein-Coupled Receptor Assay for human Serotonin, 5-Hydroxytryptamine Receptor 2A (5HT2A) (AID 2283249). In short, it runs like this: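 Human cortex membranes, cell-free radioligand binding; filter-based scintillation read 1.5 h after dosing. Duplicate screen at 25 uM first; displacement of specific binding (loss of signal) versus DMSO.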

The target in experiment [5] is human Serotonin, 5-Hydroxytryptamine Receptor 5A (5HT5A), HTR5A (gene 3361) (UniProt P47898). Briefly: NVS_GPCR_h5HT5A: NovaScreen (NVS) G Protein-Coupled Receptor Assay for human Serotonin, 5-Hydroxytryptamine Receptor 5A (5HT5A) (AID 2283251). An outline of the steps:
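Cell-free radioligand displacement binding on HEK293-derived membrane protein, 1 h incubation, filter-based scintillation counting. Primary screen in duplicate at 25 uM, actives followed in concentration series; loss of signal fitted versus DMSO.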

In experiment [6] the target is guinea pig Opioid, Kappa 1 Receptor (OpiateK), OPRK1 (gene 100135587) (UniProt P41144). Briefly: NVS_GPCR_gOpiateK: NovaScreen (NVS) G Protein-Coupled Receptor Assay for guinea pig Opioid, Kappa 1 Receptor (OpiateK) (AID 2283252).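 Note: radioligand displacement from kappa opioid receptor in guinea pig cerebellar membranes; active means reduced radioligand binding relative to DMSO.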 An outline of the steps:
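Guinea pig cerebellar membranes, radioligand displacement with filter-based scintillation counting, 2 h after dosing. Primary screen single concentration 25 uM in duplicate; actives retested in concentration series; loss of binding fitted versus DMSO.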

Experiment [7] deals with human Serotonin, 5-Hydroxytryptamine Receptor 7 (5HT7), HTR7 (gene 3363) (UniProt P34969). The experiment can be described thus: NVS_GPCR_h5HT7: NovaScreen (NVS) G Protein-Coupled Receptor Assay for human Serotonin, 5-Hydroxytryptamine Receptor 7 (5HT7) (AID 2283255).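 Note: hits reduce specific radioligand binding relative to DMSO.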 In short, it runs like this: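 Radioligand displacement on membranes from CHO cells expressing human 5HT7, 1 h incubation, filter-based scintillation counting. Primary screen used a single 25 uM concentration in duplicate; actives were followed up in concentration series.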

Experiment [8] deals with sheep Cyclooxygenase-1 (Cox1), PTGS1 (gene 443551) (UniProt P05979). The experiment can be described thus: NVS_ENZ_oCOX1: NovaScreen (NVS) Enzymatic Assay for sheep Cyclooxygenase-1 (Cox1) (AID 2283239).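 Note: actives reduce cyclooxygenase activity so potencies are for inhibitors.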 In short, it runs like this:
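Colorimetric enzyme readout using sheep seminal-vesicle cyclooxygenase-1, measured 0.66 h post-dosing. Single-concentration duplicates at 25 uM first, then concentration series for actives, with DMSO as baseline and plate controls.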

For experiment [9], the target named is rat Catechol-O-Methyl Transferase (COMT), Comt (gene 24267) (UniProt P22734). Briefly: NVS_ENZ_rCOMT: NovaScreen (NVS) Enzymatic Assay for rat Catechol-O-Methyl Transferase (COMT) (AID 2283235). In short, it runs like this: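 Cell-free enzyme activity with protein extracted from rat dorsal striatum, measured by HPLC with absorbance detection. Compounds screened at 25 uM in duplicate; actives then run in concentration-response up to 50 uM, loss of signal versus DMSO.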

The test system of experiment [10] is guinea pig Leukotriene B4 Receptor (LTB4), gene 100379538. The experiment can be described thus: NVS_GPCR_gLTB4: NovaScreen (NVS) G Protein-Coupled Receptor Assay for guinea pig Leukotriene B4 Receptor (LTB4) (AID 2283247). In short, it runs like this:
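Radioligand displacement on guinea pig spleen membranes, filter-based scintillation counting 2 h after dosing. Primary duplicate single point at 25 uM; hits over threshold (e.g. 30% inhibition) run in concentration-response up to 50 uM, DMSO baseline.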

In experiment [11] the target is human Serotonin, 5-Hydroxytryptamine Receptor 6 (5HT6), HTR6 (gene 3362) (UniProt P50406). The experiment can be described thus: NVS_GPCR_h5HT6: NovaScreen (NVS) G Protein-Coupled Receptor Assay for human Serotonin, 5-Hydroxytryptamine Receptor 6 (5HT6) (AID 2283253). An outline of the steps:
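Radioligand binding to 5HT6 in HEK293-derived membranes, cell-free, 1 h after dosing; bound ligand measured by filter-based scintillation counting. Primary screen in duplicate at 25 uM; actives retested in concentration series.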

For experiment [12], the system named is guinea pig Muscarinic, Peripheral (Mperiperal) Receptor, Non-selective Binding, gene 100379235. The experiment can be described thus: NVS_GPCR_gMPeripheral_NonSelective: NovaScreen (NVS) G Protein-Coupled Receptor Assay for guinea pig Muscarinic, Peripheral (Mperiperal) Receptor, Non-selective Binding (AID 2283250). In short, it runs like this: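 Guinea pig bladder membranes, radioligand binding read 1 h after dosing by filter scintillation counting; loss of signal vs DMSO. Primary duplicate screen at 25 uM, then concentration-response up to 50 uM.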

The subject of experiment [13] is bovine Histamine 1 Receptor (H1), gene 281231. The experiment can be described thus: NVS_GPCR_bH1: NovaScreen (NVS) G Protein-Coupled Receptor Assay for bovine Histamine 1 Receptor (H1) (AID 2283246). An outline of the steps: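 Radioligand displacement on bovine cerebellar membranes, 1 h after dosing, filter-based scintillation read-out; loss of signal vs DMSO. Duplicate single-concentration screen at 25 uM, then concentration-response up to 50 uM for hits.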

In experiment [14] the target is human Adenosine A1 Receptor (AdoRA1), ADORA1 (gene 134) (UniProt P30542). Briefly: NVS_GPCR_hAdoRA1: NovaScreen (NVS) G Protein-Coupled Receptor Assay for human Adenosine A1 Receptor (AdoRA1) (AID 2283254). In short, it runs like this:
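Membranes from human cortical tissue were incubated with radioligand and test chemical for 1 hour, then filtered and counted. Activity was taken as signal loss relative to DMSO, screened at 25 uM in duplicate before concentration-response follow-up.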

The target of experiment [15] is human Adenosine A2a Receptor (AdoRA2a), ADORA2A (gene 135) (UniProt P29274). Briefly: NVS_GPCR_hAdoRA2a: NovaScreen (NVS) G Protein-Coupled Receptor Assay for human Adenosine A2a Receptor (AdoRA2a) (AID 2283256). In short, it runs like this: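 Cell-free radioligand binding on membranes from HEK293 expressing the receptor; competitive displacement read 1.5 h after dosing by filter-based scintillation counting. Primary screen in duplicate at 25 uM; actives followed in concentration series, with DMSO as baseline.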

The test system of experiment [16] is bovine Angiotensin II Receptor Type 2 (AT2), gene 407157. The experiment can be described thus: NVS_GPCR_bAT2: NovaScreen (NVS) G Protein-Coupled Receptor Assay for bovine Angiotensin II Receptor Type 2 (AT2) (AID 2283240). An outline of the steps:
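Radioligand displacement on bovine cerebellar membranes, 1 hour incubation, filter-based scintillation counting; loss of signal vs DMSO. Duplicate single-point screen at 25 uM, then concentration-response to 50 uM maximum.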

Records with an inconclusive call do not appear. Active and inactive are the calls of the source. Rule for the calls: active = hit-call score of the fitted dose curve at least 0.9, where 1 is the maximum; inconclusive = response in the unintended direction; inactive = score below 0.9.

human Adenosine A2a Receptor (AdoRA2a), ADORA2A (gene 135), sequence (P29274 whole entry, looked up): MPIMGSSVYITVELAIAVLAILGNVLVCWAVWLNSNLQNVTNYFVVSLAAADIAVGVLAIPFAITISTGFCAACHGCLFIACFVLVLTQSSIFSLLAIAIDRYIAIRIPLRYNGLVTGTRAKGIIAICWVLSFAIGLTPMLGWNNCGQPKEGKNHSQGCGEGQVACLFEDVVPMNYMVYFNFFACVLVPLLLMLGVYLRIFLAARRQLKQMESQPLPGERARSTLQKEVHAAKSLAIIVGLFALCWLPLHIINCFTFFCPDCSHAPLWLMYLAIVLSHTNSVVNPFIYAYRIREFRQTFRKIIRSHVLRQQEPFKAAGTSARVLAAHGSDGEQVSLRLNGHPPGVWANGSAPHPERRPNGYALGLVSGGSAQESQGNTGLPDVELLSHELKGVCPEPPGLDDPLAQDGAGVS
human Serotonin, 5-Hydroxytryptamine Receptor 7 (5HT7), HTR7 (gene 3363), sequence (P34969 whole entry, looked up): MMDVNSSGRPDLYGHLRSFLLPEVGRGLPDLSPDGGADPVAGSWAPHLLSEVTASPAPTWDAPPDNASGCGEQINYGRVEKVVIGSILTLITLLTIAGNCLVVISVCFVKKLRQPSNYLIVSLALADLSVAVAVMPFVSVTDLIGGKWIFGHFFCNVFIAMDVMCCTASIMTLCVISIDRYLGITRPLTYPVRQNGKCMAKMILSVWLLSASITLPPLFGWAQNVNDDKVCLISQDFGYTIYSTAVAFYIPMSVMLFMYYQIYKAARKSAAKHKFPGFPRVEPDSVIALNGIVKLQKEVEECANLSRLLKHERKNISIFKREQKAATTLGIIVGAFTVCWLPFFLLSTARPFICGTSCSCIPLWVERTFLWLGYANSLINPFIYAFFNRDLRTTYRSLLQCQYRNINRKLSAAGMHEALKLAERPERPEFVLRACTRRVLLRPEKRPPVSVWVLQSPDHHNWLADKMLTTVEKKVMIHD
human Serotonin, 5-Hydroxytryptamine Receptor 6 (5HT6), HTR6 (gene 3362), sequence (P50406 whole entry, looked up): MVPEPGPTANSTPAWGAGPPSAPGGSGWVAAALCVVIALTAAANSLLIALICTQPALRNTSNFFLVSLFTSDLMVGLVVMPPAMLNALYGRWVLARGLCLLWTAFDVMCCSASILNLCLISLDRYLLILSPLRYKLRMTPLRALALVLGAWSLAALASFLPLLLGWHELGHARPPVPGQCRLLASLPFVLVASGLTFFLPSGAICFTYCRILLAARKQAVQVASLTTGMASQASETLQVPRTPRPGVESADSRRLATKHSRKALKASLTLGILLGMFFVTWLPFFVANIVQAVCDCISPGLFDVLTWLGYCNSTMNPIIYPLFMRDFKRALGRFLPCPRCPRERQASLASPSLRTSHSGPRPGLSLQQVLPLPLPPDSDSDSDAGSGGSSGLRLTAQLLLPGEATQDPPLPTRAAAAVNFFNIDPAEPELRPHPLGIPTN
human Serotonin, 5-Hydroxytryptamine Receptor 5A (5HT5A), HTR5A (gene 3361), sequence (P47898 whole entry, looked up): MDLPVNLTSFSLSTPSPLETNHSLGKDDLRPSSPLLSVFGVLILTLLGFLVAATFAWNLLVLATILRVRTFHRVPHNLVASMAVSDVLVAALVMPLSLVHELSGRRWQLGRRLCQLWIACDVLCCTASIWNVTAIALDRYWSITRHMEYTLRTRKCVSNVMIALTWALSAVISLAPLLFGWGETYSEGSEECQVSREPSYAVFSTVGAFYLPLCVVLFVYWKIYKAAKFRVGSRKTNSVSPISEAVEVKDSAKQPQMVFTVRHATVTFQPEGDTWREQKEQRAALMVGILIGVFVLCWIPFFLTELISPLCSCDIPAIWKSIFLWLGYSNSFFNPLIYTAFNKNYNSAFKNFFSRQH
guinea pig Opioid, Kappa 1 Receptor (OpiateK), OPRK1 (gene 100135587), sequence (P41144 whole entry, looked up): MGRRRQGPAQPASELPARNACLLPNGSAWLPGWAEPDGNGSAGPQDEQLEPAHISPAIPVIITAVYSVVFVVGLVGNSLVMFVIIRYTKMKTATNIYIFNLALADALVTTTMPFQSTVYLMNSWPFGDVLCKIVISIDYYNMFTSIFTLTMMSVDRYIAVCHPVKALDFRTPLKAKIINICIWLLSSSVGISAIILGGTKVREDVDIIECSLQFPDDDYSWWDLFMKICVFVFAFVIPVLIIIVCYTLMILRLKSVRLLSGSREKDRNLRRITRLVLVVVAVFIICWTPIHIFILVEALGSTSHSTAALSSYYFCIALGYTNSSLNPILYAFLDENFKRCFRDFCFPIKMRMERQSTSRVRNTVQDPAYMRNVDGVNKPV
human Serotonin, 5-Hydroxytryptamine Receptor 2A (5HT2A), HTR2A (gene 3356), sequence (P28223 whole entry, looked up): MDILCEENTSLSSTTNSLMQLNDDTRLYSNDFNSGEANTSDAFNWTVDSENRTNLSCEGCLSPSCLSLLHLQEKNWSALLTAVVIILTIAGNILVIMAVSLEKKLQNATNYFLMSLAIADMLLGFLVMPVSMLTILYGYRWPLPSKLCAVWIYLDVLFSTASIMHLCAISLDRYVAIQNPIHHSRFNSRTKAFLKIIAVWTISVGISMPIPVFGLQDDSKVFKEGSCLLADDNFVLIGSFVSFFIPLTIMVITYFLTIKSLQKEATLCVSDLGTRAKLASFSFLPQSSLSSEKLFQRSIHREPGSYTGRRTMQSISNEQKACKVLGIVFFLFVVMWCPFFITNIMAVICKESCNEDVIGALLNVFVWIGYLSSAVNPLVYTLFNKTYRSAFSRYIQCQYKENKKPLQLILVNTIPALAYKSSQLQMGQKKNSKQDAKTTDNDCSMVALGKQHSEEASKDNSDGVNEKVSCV
human Vascular Endothelial Growth Factor Receptor 2 (VEGFR2), KDR (gene 3791), sequence (P35968 whole entry, looked up): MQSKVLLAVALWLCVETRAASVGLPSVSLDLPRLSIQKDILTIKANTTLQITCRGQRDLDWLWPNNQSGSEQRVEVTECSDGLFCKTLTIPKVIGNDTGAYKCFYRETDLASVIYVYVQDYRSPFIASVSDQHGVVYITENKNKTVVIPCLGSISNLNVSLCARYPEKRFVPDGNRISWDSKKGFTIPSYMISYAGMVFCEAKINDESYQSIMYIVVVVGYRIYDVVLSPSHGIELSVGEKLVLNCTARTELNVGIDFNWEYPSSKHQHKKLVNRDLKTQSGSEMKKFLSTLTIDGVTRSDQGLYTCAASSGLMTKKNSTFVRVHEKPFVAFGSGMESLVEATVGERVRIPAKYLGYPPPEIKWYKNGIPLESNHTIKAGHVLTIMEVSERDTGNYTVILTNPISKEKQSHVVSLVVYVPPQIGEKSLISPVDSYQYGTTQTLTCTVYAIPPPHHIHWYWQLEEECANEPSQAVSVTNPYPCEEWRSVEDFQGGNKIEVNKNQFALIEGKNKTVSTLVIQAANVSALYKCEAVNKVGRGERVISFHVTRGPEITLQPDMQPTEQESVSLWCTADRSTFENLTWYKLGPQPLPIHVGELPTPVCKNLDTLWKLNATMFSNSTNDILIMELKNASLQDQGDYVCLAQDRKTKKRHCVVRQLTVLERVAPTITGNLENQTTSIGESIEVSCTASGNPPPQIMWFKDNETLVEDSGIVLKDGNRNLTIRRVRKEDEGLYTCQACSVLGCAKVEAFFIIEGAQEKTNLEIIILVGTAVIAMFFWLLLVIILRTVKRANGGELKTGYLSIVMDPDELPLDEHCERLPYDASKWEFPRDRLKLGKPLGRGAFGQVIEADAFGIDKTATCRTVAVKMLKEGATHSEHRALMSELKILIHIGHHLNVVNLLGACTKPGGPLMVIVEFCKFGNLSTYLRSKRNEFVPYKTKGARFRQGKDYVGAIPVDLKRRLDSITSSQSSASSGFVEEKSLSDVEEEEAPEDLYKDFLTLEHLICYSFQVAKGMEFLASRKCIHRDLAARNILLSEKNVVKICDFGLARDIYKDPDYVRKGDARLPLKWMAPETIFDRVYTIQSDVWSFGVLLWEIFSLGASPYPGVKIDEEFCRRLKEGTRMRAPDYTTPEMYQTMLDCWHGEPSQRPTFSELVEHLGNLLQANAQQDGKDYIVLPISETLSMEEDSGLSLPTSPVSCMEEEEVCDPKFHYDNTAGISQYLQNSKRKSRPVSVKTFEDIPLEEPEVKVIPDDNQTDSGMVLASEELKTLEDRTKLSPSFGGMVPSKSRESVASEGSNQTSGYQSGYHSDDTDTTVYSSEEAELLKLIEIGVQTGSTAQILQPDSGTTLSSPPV
guinea pig Leukotriene D4 Receptor (LTD4), CYSLTR1 (gene 100135514), sequence (Q2NNR5 whole entry, looked up): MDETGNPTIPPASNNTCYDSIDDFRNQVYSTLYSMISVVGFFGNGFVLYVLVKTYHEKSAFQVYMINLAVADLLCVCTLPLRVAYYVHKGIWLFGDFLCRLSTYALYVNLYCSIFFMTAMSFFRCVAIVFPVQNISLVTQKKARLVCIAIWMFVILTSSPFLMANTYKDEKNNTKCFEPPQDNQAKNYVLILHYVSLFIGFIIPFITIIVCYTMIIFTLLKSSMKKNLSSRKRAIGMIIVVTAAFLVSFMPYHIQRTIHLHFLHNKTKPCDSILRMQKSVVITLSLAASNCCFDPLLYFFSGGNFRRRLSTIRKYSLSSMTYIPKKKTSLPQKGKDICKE
human Adenosine A1 Receptor (AdoRA1), ADORA1 (gene 134), sequence (P30542 whole entry, looked up): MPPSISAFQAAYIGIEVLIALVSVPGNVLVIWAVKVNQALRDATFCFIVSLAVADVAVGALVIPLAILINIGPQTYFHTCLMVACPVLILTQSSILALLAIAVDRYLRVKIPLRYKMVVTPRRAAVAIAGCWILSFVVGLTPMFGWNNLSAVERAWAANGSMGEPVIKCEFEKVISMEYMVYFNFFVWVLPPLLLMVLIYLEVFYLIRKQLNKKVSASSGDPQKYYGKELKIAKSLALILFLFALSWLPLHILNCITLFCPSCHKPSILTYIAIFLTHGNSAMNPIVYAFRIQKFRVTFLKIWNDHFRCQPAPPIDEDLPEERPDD
rat Catechol-O-Methyl Transferase (COMT), Comt (gene 24267), sequence (P22734 whole entry, looked up): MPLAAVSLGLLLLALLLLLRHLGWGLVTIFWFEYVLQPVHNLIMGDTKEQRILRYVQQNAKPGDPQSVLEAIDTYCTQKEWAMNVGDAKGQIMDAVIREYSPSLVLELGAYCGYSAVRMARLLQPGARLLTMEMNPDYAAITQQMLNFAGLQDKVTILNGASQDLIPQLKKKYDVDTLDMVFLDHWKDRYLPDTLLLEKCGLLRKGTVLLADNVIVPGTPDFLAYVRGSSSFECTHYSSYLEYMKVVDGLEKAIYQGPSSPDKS

As to `CCN(Cc1cccnc1)C(=O)c1cccc(Cl)c1[C@]1(C)C(=O)N(Cc2ccc(OC)cc2OC)c2ccc(Cl)cc21`, the compound was classed as inactive in experiment [1] and in experiment [2]. Besides, the AC50 in experiment [3] is 9.32 µM (active); in experiment [4], 15.9 µM (active); in [5], 4.88 µM (active); in experiment [6], 11.1 µM (active); in experiment [7], 6.41 µM (active).
As for `Cc1c2ccccc2c(C)c2c1ccc1ccccc12`, the result in [1] was inactive. Further, the AC50 in experiment [8] was 43.3 µM (active).
`c1ccc2ccccc2c1`: the compound was called inactive in [1].
Consider `O=C1O[C@H]([C@@H](O)CO)C(O)=C1O`, for which the AC50 in [9] was 11.5 µM (active).
Take `CC[C@H](NC(=O)c1cc(F)ccc1NS(=O)(=O)c1cccc2cccnc12)c1ccccc1`: the outcome in experiment [8] and in experiment [3] was inactive. Also, the AC50 was 0.206 µM (active) in experiment [10] and 1.31 µM (active) in [11].
`CCCCCCCCCCCC[N+](C)(C)C`: in experiment [2], the call was inactive. In addition, the AC50 was 4.04 µM (active) in experiment [4], 4.49 µM (active) in [12] and 17.3 µM (active) in experiment [7].
As for `Cc1ccc2oc(CN(Cc3ccccc3)C(=O)Nc3c(F)cc(F)cc3F)c(-c3ccc(Cl)cc3)c2c1`, the compound was called inactive in experiment [13].
Regarding `CC(C)(C)c1csc(-c2cc3cc(OCc4ccccc4CC(=O)O)ccc3o2)n1`, in experiment [3], the AC50 was 0.0125 µM (active). In addition, the compound was classed as inactive in experiment [5].
`CCN(Cc1cccc(S(=O)(=O)O)c1)c1ccc(C(=C2C=CC(=[N+](CC)Cc3cccc(S(=O)(=O)O)c3)C=C2)c2ccccc2S(=O)(=O)[O-])cc1`: the half-maximal activity concentration (AC50) in experiment [7] is 10.3 µM (active).
Take `CCOC(=O)O[C@H](C)OC(=O)c1ccc2c(c1)cc(C(=O)NC1CCN(C(C)C)CC1)n2Cc1cc(-c2ccc(Cl)s2)on1`: the AC50 in [2] is 23.6 µM (active); in [4] it was 23.6 µM (active); in experiment [12], 16.6 µM (active); in experiment [5], 6.7 µM (active); in [11], 7.12 µM (active); in [14], 15.9 µM (active). In addition, the concentration at half-maximal activity (AC50) is 2.12 µM (active) in [7] and 10.2 µM (active) in experiment [15].
Regarding `O=c1[nH]sc2ccccc12`, the AC50 in experiment [3] is 3.31 µM (active); in experiment [5], 14.2 µM (active); in experiment [6] it was 21.5 µM (active); in experiment [11], 14.3 µM (active); in experiment [7], 14.7 µM (active).
As to `CC(C)(O)c1ccc(CNC(=O)c2cccnc2Oc2ccc3nonc3c2)cc1`, the AC50 was 0.646 µM (active) in experiment [10] and 14.3 µM (active) in experiment [6]. Further, the result in [15] was inactive.
Regarding `Cc1occc1C(=O)Nc1ccc(C(=O)N2CCC(F)(F)/C(=C\C(=O)N3CCC(N4CCCCC4)CC3)c3ccccc32)cc1`, the concentration at half-maximal activity (AC50) was 3.76 µM (active) in [16]; 5.65 µM (active) in experiment [12]; 2.49 µM (active) in experiment [6]; 3.24 µM (active) in experiment [14]; 4.89 µM (active) in experiment [7]; 2.33 µM (active) in experiment [15].
Regarding `CN1C(=O)N(c2ccccc2Br)Cc2cnc(Nc3ccc4c(c3)OCC(CO)O4)nc21` (stereo not drawn), the compound was called inactive in experiment [5] and in [7].
For `OC12N=C(c3ccccc3)SC1Cc1cc(Cl)ccc12` (stereo not drawn), the result in experiment [4] was inactive.

For orientation: AC50 means the concentration giving half of the maximal activity seen.

The values are drawn from PubChem BioAssay (EPA / NIEHS).
